Assay outcomes deposited in PubChem by several laboratories.
Hits are enriched below; roughly 1.6% of the tested compounds scored in any of these assays.
JMJD2C inh = blocks human GASC-1 demethylase activity; Q9H3R0; GST-JMJD2C(1-420) H3K9me3 demethylation, DELFIA europium; inhibition, % at 2.35 µM; 0.069% of 330,000 active;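 active = more than half of a compound's replicate wells show inhibition beyond 50%, single wells judged on their own value; inconclusive = some, but no more than half, of replicates pass 50% inhibition; inactive = no replicate passes 50% inhibition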;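 note: signal counts dimethyl H3K9 product captured on neutravidin plate; 0% = median of DMSO wells and 100% = 0.3 times that DMSO median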
GRK2 aptamer HTS = blocks RNA aptamer binding to human GRK2; 0.59% of 330,000 active; AID 488847; bead flow cytometry, FAM-aptamer displacement from GRK2; inhibition of aptamer binding, % at 10 µM;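 active = inhibition of aptamer binding above 40%, roughly 3 SD of noise, on plates passing a quality check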;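 note: median bead fluorescence of bound FAM aptamer so fluorescent compounds give negative values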
VLA-4 inh = inhibition in a human VLA-4 binding assay. P13612. VLA-4 expressing cells, ligand binding flow cytometry. inhibition, % (about 7 µM as worked out from the volumes in the protocol). 0.2% of 330,000 active. AID 2557; in the data active = inhibition above about 50%
PREPL inhibitor = inhibits the human prolyl oligopeptidase-like enzyme | Q4J6C6 | recombinant PREPL, fluorescence polarization activity-based probe | inhibition, % at 5.96 µM | 0.68% of 320,000 active | AID 2751; in the data active = inhibition above about 43%;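 note: 0% = enzyme with DMSO and 100% = wells lacking enzyme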
Target sequence (Q4J6C6 whole entry, looked up): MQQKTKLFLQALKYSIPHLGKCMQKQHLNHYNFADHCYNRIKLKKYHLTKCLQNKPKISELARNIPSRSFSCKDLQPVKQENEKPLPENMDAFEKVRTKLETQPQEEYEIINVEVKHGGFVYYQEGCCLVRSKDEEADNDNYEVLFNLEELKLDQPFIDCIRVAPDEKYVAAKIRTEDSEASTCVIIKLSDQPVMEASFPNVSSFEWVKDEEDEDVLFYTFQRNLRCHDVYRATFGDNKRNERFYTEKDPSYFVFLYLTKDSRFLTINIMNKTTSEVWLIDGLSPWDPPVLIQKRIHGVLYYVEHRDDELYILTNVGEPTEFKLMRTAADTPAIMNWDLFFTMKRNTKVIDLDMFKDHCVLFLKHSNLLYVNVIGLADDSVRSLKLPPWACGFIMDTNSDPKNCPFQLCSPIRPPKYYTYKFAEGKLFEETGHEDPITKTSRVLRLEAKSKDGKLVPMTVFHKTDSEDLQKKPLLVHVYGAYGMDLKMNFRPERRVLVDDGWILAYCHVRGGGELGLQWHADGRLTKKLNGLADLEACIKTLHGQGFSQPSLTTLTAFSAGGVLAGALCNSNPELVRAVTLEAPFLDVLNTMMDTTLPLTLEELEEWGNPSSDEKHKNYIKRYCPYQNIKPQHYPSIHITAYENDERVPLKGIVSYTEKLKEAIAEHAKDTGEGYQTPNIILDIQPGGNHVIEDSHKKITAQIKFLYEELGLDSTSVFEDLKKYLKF
DSG3 Ab inh = human desmoglein-3 autoantibody binding inhibition; AID 588358; binding (percent of control), % at 10 µM; P32926; 0.48% of 310,000 active; DSG3-coupled beads, scFv-anti-DSG3-GFP binding, flow cytometry; hits give low values;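 active = binding more than 3 SD below its plate's average and above zero; inconclusive = below that plate limit but binding exactly zero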;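 note: hits lower antibody fragment binding to DSG3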
GRK2 CP1 = confirmation of human GRK2 inhibitors displacing RNA aptamer | shares compounds with GRK2 aptamer HTS | bead-bound GRK2, FAM-aptamer displacement, flow cytometry | aptamer displacement, % at 10 µM | 4% of 2,000 active;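 active = aptamer displacement above 40%, near three times the noise of non-fluorescent compounds, on plates passing quality checks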;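 note: negative values mostly reflect intrinsic compound fluorescence rather than true enhancement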
FAM quench CP1 = counter-screen for GRK2 aptamer inhibitors: fluorescent aptamer quenchers. shares compounds with GRK2 aptamer HTS. Carboxyfluorescein RNA aptamer on beads, flow cytometry quenching; hits give low values. fluorescence response (% of DMSO), % at 10 µM. 2,000 tested, under 10 active;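 active = compounds that quench the bead-bound fluorescent RNA probe, cutting fluorescence to under half of the solvent control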;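 note: counterscreen run without GRK2 so only probe quenching by compound is measured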
GRK2 CP2 = human GRK2 inhibition confirmation, cherry pick 2; shares compounds with GRK2 aptamer HTS; bead-bound GRK2, FAM-aptamer displacement, flow cytometry; inhibition of aptamer binding, % at 10 µM; 360 tested, under 10 active; AID 504782;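 active = inhibition of aptamer binding above 40%, about triple the noise seen with nonglowing compounds, on plates passing quality control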;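 note: negative values mostly come from compounds that fluoresce themselves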
FAM quench SP = aptamer fluorescence quenching in GRK2 counter-screen. shares compounds with GRK2 aptamer HTS. carboxyfluorescein RNA aptamer beads, flow cytometry quenching; hits give low values. fluorescence response vs DMSO, % at 10 µM. 360 tested, under 10 active. AID 588494;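 active = response vs DMSO under 50%, meaning signal dropped by over half, treated as fluorescence quencher; inconclusive = no clear call, values can overlap the other calls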;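 note: labelled aptamer on streptavidin beads without GRK2 as a quench counter-screen; 100% = bead fluorescence of DMSO wells and lower means quenching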
* marks the source's active call; other numbers are inactive results; i = inactive; ? = inconclusive; nt = not tested or not shown.

SMILES | JMJD2C inh | GRK2 aptamer HTS | VLA-4 inh | PREPL inhibitor | DSG3 Ab inh | GRK2 CP1 | FAM quench CP1 | others
O=C(CN(Cc1ccccc1)S(=O)(=O)c1ccc(S(=O)(=O)N2CCOCC2)cc1)Nc1ccccc1 | -14 | 52* | -6 | 5 | 91 | 0 | 101
COC(=O)[C@H](Cc1ccccc1)NC(=O)N1CCCCCC1 | -16 | 0 | 11 | -5 | 102 | -13 | 196
O=C(NC1CCCCC1)N1CCN(Cc2nc3ccccc3c(=O)[nH]2)CC1 | -21 | 0 | 3 | 6 | 106 | nt | nt | GRK2 CP2=-6;FAM quench SP=100
Cc1ccc(NP(=O)(c2ccc(N(C)C)cc2NC(=O)c2cccs2)N2CCOCC2)cc1 (stereo not drawn) | 7 | 1 | 0 | 20 | 98 | nt | nt
COc1ccc(-c2cc(C3CCNCC3)[nH]n2)cc1 | 6 | 0 | -8 | 4 | 102 | nt | nt
COc1ccc(Cc2nnc(SCC(=O)Nc3nc(C)cs3)o2)cc1 | -27 | 0 | 11 | 14 | 105 | nt | nt
CN(CC(=O)Nc1c(Cl)cccc1Cl)C(=O)CCc1nc2sc3c(c2c(=O)[nH]1)CCCC3 | -8 | 0 | 9 | 30 | 98 | -1 | 94
O=C(Nc1cccc(-c2ccc(N3CCOCC3)nn2)c1)c1ccc(F)cc1F | -8 | 0 | 0 | 12 | 93 | 7 | 99
CCOC(=O)Cc1cc(=O)n2[nH]cc(-c3ccc(Cl)cc3)c2n1 | -19 | 4 | 14 | 16 | 101 | nt | nt
O=C(C1CCCN(S(=O)(=O)c2cccc3nsnc23)C1)N1CC=C(c2ccccc2)CC1 (stereo not drawn) | nt | 1 | -1 | 27 | 98 | -7 | 102
CC(C)(C)C1CCc2c(sc(NC(=O)C3CC=CCC3C(=O)O)c2C#N)C1 (stereo not drawn) | 1 | 6 | 15 | 6 | 102 | nt | nt
CCC(C)N(C(=O)COC(=O)c1ccc(N)c([N+](=O)[O-])c1)C1CCS(=O)(=O)C1 (stereo not drawn) | nt | nt | nt | nt | 101 | nt | nt
O=C(NC1CCN(CCc2c[nH]c3ccccc23)CC1)c1ccccc1 | 16 | 1 | -6 | 37 | 106 | nt | nt
CC(=O)NCCC(=O)Nc1nc(-c2ccccc2Cl)cs1 | -24 | 4 | 23 | -2 | 104 | nt | nt
COCCn1c(SCC(=O)Nc2cccnc2Cl)nc2cc(Cl)ccc2c1=O | 18 | 4 | 6 | 12 | nt | nt | nt
CCCCC(=O)Nc1ccc(C(=O)NNC(=O)c2ccco2)cc1 | -2 | 65* | -6 | 8 | 98 | 0 | 93
C/C(=N\Nc1ccc(C(F)(F)F)cc1[N+](=O)[O-])C1CC1 | 11 | 0 | 1 | 9 | 90 | nt | nt
Cc1cc(C)cc(NC(=S)/C(=C(\[O-])c2ccc(Cl)cc2Cl)[n+]2ccc(C(C)(C)C)cc2)c1 | 5 | 41* | -14 | 5 | 99 | -4 | 101
CN(C(=O)COC(=O)c1cccnc1Nc1cccc(C(F)(F)F)c1)C1CCS(=O)(=O)C1 (stereo not drawn) | 5 | 0 | 18 | 3 | nt | -3 | 98
CCOCCCNC(=O)C(Cc1ccccc1)NS(=O)(=O)c1ccc2c(c1)c(=O)n(C)c(=O)n2C (stereo not drawn) | -21 | 2 | 33 | 23 | 101 | nt | nt
CCCNC(=O)c1ccccc1NC(=O)CN(c1ccccc1)S(=O)(=O)N(C)C | -13 | 1 | -14 | 7 | 102 | nt | nt
CC(C)C(=O)Nc1cc2c3c(c1)CCN3C(=O)CC2 | 3 | 0 | 3 | 2 | 98 | nt | nt
COc1ccc(CC(=O)NCc2ccc3c(c2)cc(C)n3C)cc1OC | -2 | 0 | 14 | -1 | 91 | 2 | 97
NC(=O)COC(=O)CCCSc1nc2ccccc2s1 | -9 | 51* | 2 | 0 | nt | 1 | 97
Cc1nc(SCC(=O)O)c(C#N)c2c1CCCC2 | -4 | 82* | -10 | 14 | 101 | 15 | 101
SMILES | JMJD2C inh | GRK2 aptamer HTS | VLA-4 inh | PREPL inhibitor | DSG3 Ab inh | GRK2 CP1 | FAM quench CP1 | others
CCCCC(=O)Nc1nnc(CCc2ccccc2)s1 | 18 | 99* | 12 | -5 | 109 | 0 | 97
CCOc1cc(Cl)c(CNCCCN2CCOCC2)cc1OC | -8 | 0 | -3 | 7 | 115 | nt | nt
CN1CCOC(=O)/C1=N/Nc1cc(Cl)ccc1Cl | 15 | 57* | 2 | 4 | 105 | -6 | 96
CCC(C)(C)NC(=O)CN(Cc1cccs1)C(=O)CCC(=O)Nc1nccs1 | -4 | 0 | -1 | 1 | 100 | nt | nt
CC(C)c1nnc(NC(=O)C2CCCN(C(=O)Nc3ccc(F)cc3)C2)s1 (stereo not drawn) | -19 | 0 | -2 | 0 | 96 | 2 | 98
CN1/C(=C\C=O)C(C)(C)c2ccccc21 | 2 | 0 | -380 | -36 | 91 | nt | nt
CC(C)NC(=O)C1(N2C(=O)c3ccccc3C2=O)CCCC1 | nt | nt | nt | nt | 121 | nt | nt
COc1ccc2c(c1)[nH]c1c(N3CCSCC3)ncnc12 | -5 | 0 | 1 | 9 | 112 | nt | nt
CN(C)CCCNc1ncnc2sc(-c3ccccc3)cc12 | 11 | 0 | 2 | -79 | 94 | nt | nt
COc1cccc(/C=N/NC(=O)CNC(=O)C(c2ccccc2)c2ccccc2)c1O | -19 | 2 | 5 | 4 | 90 | nt | nt
Cc1ccc2c(c1)[nH]c1c(=O)n(CCCN3CCOCC3)cnc12 | 1 | 0 | 11 | 2 | 106 | nt | nt
CC1(C)Cc2c(sc3ncnc(NNC(=S)NCc4ccccc4)c23)CO1 | -3 | 91* | 2 | 5 | 111 | 1 | 87
CCOC(=O)c1c(-c2ccc(F)cc2)csc1NC(=O)C1CC=CCC1C(=O)O (stereo not drawn) | 2 | 95* | -3 | 9 | 98 | 5 | 98
COC(=O)c1cccc(NC(=O)c2cccnc2C(=O)O)c1C | 8 | 0 | 5 | 1 | 107 | nt | nt
Cc1nc2cc(C(=O)N3CCc4ccccc43)ccc2n1-c1ccc(F)c(F)c1 | 1 | 93* | 30 | 17 | 106 | nt | nt | GRK2 CP2=-12;FAM quench SP=100
Cc1c(NC(=O)c2ccc(C(=O)Nc3c(C)n(C)n(-c4ccccc4)c3=O)cc2)c(=O)n(-c2ccccc2)n1C | 12 | 0 | 2 | -3 | 117 | nt | nt
COc1ccccc1CNCCS(=O)(=O)NCc1ccccc1 | nt | nt | nt | nt | 95 | nt | nt
O=c1[nH]c(CN2CCN(c3ccccc3)CC2)nc2ccccc12 | 4 | 0 | 20 | -7 | 119 | nt | nt | GRK2 CP2=10;FAM quench SP=101
